In PubChem BioAssay one finds growth inhibition, inhibition and outcome data, which are given here for 20 compounds.

A short description of test [1]: antimalarial activity against Dd2 strain (AID 2302;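 active = growth inhibition above 50% at the single 2 µM test dose, taken to imply half-maximal potency below 2 µM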;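 note: 0% = DMSO untreated growth and 100% = chloroquine plus artemisinin killed control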). To be noted: P. falciparum Dd2 in RBCs, LDH growth readout, 72 h; at 2 µM; hits give high values.
Test [2] can be described thus: human hepatoma cell viability loss – ATP luminescence, cytotoxicity control for P. falciparum antimalarial project, primary screen (AID 2303;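 active = inhibition above 50%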;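 note: 0% = DMSO wells and 100% = digitonin-killed cells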). To be noted: HepG2 viability, 24-48 h, at 10 µM, hits give high values.
Test [3] has as its target L-lactate dehydrogenase (Plasmodium falciparum (isolate CDC / Honduras)) (UniProt Q27743). The test can be described thus: PfLDH activity inhibition – cell lysate, 3D7 strain, counter-screen for P. falciparum growth inhibition project (AID 2304).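 Note: 0% = vehicle and 100% = reference inhibitor.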 As to conditions: P. falciparum 3D7 crude extract, LDH APAD/NBT absorbance; at 2 µM; hits give high values. Background: Counterscreens check selectivity or assay interference.

A short description of test [4]: inhibition of 3D7 malaria parasite growth – strain 3D7 (AID 2306).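 Note: 0% = DMSO wells and 100% = chloroquine plus artemisinin control wells.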 To be noted: P. falciparum 3D7 erythrocytic growth, LDH absorbance, 72 h; at 2 µM; hits give high values.
In test [5] the target is Calcium-dependent protein kinase 1 (Plasmodium falciparum (isolate 3D7)) (UniProt P62344). Kind of test: PfCDPK1 kinase inhibitors, biochemical, TCAMS library (AID 1159585; cut-off not given, nearly all actives have IC50 up to about 0.98 µM;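 note: inhibitors leave more ATP so luminescence rises with inhibition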). As to conditions: recombinant PfCDPK1, Kinase-Glo ATP depletion luminescence. In general terms: In Kinase-Glo more light means more ATP remaining.
Chain of Calcium-dependent protein kinase 1 (Plasmodium falciparum (isolate 3D7)) (P62344 whole entry, looked up): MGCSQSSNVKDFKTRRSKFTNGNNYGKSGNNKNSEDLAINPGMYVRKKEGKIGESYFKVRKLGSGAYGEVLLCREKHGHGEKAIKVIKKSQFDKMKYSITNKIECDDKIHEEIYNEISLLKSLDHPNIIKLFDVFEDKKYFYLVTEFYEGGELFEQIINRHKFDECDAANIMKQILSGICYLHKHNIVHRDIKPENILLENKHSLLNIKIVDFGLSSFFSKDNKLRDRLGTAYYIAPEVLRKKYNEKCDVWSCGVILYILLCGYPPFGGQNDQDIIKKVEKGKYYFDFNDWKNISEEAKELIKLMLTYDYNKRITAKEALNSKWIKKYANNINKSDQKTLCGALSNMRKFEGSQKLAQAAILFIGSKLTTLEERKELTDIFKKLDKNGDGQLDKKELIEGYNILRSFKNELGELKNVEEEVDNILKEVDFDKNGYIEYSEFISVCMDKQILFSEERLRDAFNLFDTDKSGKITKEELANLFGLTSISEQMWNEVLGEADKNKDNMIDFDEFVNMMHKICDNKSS
Test [6] has as its target Plasmodium falciparum protein kinase 6 (PK6, PF3D7_1337100) (UniProt Q8IDW1). The test can be described thus: PfPK6 kinase inhibitors, biochemical, TCAMS library (AID 1159586). To be noted: recombinant PfPK6, Kinase-Glo ATP depletion luminescence.
Test [7] deals with Protein kinase 7 (PK7), Plasmodium falciparum 3D7 (PF3D7_0213400) (UniProt Q7YTF7). Kind of test: inhibition of Plasmodium PK7 catalytic activity – biochemical, TCAMS antimalarial set, Kinase-Glo luminescence (AID 1159587). As to conditions: recombinant PfPK7, Kinase-Glo ATP depletion luminescence.
Chain of Protein kinase 7 (PK7), Plasmodium falciparum 3D7 (PF3D7_0213400) (Q7YTF7 1-343): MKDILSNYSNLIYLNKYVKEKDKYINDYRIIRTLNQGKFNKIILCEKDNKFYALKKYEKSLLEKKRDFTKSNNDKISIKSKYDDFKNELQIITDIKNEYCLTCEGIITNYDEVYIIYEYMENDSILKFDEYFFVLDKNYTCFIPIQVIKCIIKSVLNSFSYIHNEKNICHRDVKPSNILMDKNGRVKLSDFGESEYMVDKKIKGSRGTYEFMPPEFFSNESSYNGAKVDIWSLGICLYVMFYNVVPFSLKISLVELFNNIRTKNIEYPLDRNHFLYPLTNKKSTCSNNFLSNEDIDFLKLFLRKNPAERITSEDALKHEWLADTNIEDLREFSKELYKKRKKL
In test [8] the target is Calcium-dependent protein kinase 4 (Plasmodium falciparum (isolate 3D7)) (UniProt Q8IBS5). Kind of test: PfCDPK4 kinase inhibitors, biochemical, TCAMS library (AID 1159588; cut-off not given, nearly all actives have IC50 up to about 0.91 µM). As to conditions: recombinant PfCDPK4, Kinase-Glo ATP depletion luminescence.
Chain of Calcium-dependent protein kinase 4 (Plasmodium falciparum (isolate 3D7)) (Q8IBS5 whole entry, looked up): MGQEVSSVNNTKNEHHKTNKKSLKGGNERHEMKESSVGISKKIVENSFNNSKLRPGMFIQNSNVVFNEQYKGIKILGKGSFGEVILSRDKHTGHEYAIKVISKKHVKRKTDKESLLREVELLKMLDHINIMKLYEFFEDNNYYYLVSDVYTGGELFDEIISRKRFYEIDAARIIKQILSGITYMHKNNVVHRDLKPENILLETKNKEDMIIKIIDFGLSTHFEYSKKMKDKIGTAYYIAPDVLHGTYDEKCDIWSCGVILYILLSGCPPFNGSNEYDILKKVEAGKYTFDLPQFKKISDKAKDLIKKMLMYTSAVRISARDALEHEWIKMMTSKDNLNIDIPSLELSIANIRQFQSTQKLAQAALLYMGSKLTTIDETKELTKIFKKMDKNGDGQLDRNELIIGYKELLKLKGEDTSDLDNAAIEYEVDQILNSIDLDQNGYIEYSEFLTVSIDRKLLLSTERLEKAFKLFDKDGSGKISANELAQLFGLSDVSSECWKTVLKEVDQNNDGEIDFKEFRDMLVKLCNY

SMILES strings stand for the structures. Unmarked numbers belong to inactive results. For some of these results: Measured potencies and affinities stand elsewhere. Activity calls are given as the source filed them. Unless noted, the rule behind the calls is not given here.

Chain of L-lactate dehydrogenase (Plasmodium falciparum (isolate CDC / Honduras)) (Q27743 whole entry, looked up): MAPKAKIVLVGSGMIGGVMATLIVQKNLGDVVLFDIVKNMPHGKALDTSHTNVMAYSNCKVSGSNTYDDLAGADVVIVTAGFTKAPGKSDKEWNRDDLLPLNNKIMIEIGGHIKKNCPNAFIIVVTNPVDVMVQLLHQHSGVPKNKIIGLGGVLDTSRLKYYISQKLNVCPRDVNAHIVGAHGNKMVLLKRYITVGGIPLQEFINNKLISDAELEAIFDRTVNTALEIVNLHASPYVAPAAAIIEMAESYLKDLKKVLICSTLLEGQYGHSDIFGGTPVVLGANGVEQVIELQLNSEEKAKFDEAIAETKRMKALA
Chain of Plasmodium falciparum protein kinase 6 (PK6, PF3D7_1337100) (Q8IDW1 1-305): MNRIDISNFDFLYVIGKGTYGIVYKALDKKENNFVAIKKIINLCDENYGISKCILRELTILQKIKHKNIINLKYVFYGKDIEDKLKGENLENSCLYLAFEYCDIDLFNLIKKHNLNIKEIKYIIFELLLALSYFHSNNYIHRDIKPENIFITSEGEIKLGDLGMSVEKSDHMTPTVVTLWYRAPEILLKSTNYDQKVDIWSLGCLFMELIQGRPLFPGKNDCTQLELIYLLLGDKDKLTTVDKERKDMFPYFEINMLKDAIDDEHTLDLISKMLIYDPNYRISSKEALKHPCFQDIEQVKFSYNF

On to `COc1ccc(-c2cc(C(=O)N3CCc4ccccc43)c3ccccc3n2)cc1OC`, for which the growth inhibition in test [1] was 48%; in test [4], 85% (active). Further, the inhibition (as a rule, the change of the read-out against control, counted positive when it falls) in test [2] is 5%; in test [3] it was 3%. Moreover, the result in test [5], in test [6], in test [7] and in test [8] was inactive.
Turning to `Cc1ccc(NC(=O)c2ccc(-c3cc4cc(Cl)c(Cl)cc4[nH]3)cc2)cc1OCCN1CCCC1`, the results for the growth inhibition in test [1] and in test [4] were 90% (active) and 101% (active), respectively. In addition, the inhibition is 7% in test [2] and -6% in test [3]. The result in test [5], in test [6], in test [7] and in test [8] was inactive.
On to `Cc1cccc(C(=O)Nc2ccnc(N3CCC(N(C)Cc4ccc(C#N)cc4)CC3)c2)c1`, for which the growth inhibition in test [1] is 6%; in test [4] it was 94% (active). In addition, the values for the inhibition in test [2] and in test [3] were 12% and -4%, respectively. Also, the outcome in test [5], in test [6], in test [7] and in test [8] was inactive.
As to `O=C(Nc1ccc(Oc2ccccc2)cc1)N(Cc1ccc(-c2ccc(CN3CCNCC3)cc2)cc1)C1CCN(Cc2ccccc2)CC1`, the values for the growth inhibition in test [1] and in test [4] were 73% (active) and 101% (active), respectively. Moreover, the inhibition in test [2] is 31%; in test [3], -1%. Further, the outcome in test [5], in test [6], in test [7] and in test [8] was inactive.
For `Cc1cc(N[C@@H](Cc2ccccc2)C(=O)NCCc2ccccc2)nc(NCCc2cccs2)n1`, the growth inhibition in test [1] was 84% (active); in test [4] it was 99% (active). Besides, the results for the inhibition in test [2] and in test [3] were 12% and 4%, respectively. For the same compound, the result in test [5], in test [6], in test [7] and in test [8] was inactive.
Consider `C=C[C@H]1CN(CCCCCCC)CC[C@H]1CCNc1ccnc2ccc(OC)cc12`, for which the growth inhibition in test [1] was 81% (active); in test [4], 95% (active). The inhibition in test [2] was 99% (active); in test [3], 7%. The outcome in test [5], in test [6], in test [7] and in test [8] was inactive.
On to `CC(C)CNCc1ccc(-c2cccc(CN(CCN(C)C)C(=O)CCC3CCCC3)c2)cc1`, for which the growth inhibition in test [1] is 81% (active); in test [4], 100% (active). Further, the inhibition in test [2] was 56% (active); in test [3], -11%. Further, the result in test [5], in test [6], in test [7] and in test [8] was inactive.
As for `O=C(CNC1=NCCN1)Nc1ccc(NC(=O)Nc2ccc(NC(=O)CNC3=NCCN3)cc2)cc1`, the growth inhibition was 75% (active) in test [1] and 90% (active) in test [4]. Also, the inhibition in test [2] was -5%; in test [3], -2%. Further, the result in test [5], in test [6], in test [7] and in test [8] was inactive.
Turning to `O=C(Nc1ccc(-c2ccccc2)c(OCCN2CCNCC2)c1)c1ccc(-c2ccc(Cl)cc2)cc1`, the growth inhibition in test [1] was 31%; in test [4], 96% (active). The inhibition in test [2] is 92% (active); in test [3], -8%. In addition, the outcome in test [5], in test [6], in test [7] and in test [8] was inactive.
With `COc1ccc(NS(=O)(=O)c2ccccc2Br)cc1N1CCN(C)CC1`, the growth inhibition is 3% in test [1] and 94% (active) in test [4]. The inhibition in test [2] was 2%; in test [3], -3%. Also, the result in test [5], in test [6], in test [7] and in test [8] was inactive.
For the compound `COc1ccc2nccc([C@@H](O)CN3CCC(CO)(NCc4cc5ccccc5o4)CC3)c2c1`, the growth inhibition in test [1] was 7%; in test [4], 85% (active). Further, the inhibition in test [2] was 12%; in test [3], -1%. The outcome in test [5], in test [6], in test [7] and in test [8] was inactive.
Consider `COc1ccc(CNc2nc(NCc3ccccc3)c3cc(OC)c(OC)cc3n2)cc1OC`, for which the growth inhibition in test [1] is 99% (active); in test [4] it was 103% (active). In addition, the inhibition in test [2] was 24%; in test [3], -6%. For the same compound, the outcome in test [5], in test [6], in test [7] and in test [8] was inactive.
As for `COc1ccc(CN2CCC(CNCCc3ccccc3Cl)CC2)cc1`, the figures for the growth inhibition in test [1] and in test [4] were 17% and 87% (active), respectively. The values for the inhibition in test [2] and in test [3] were 36% and -9%, respectively. Besides, the result in test [5], in test [6], in test [7] and in test [8] was inactive.
`O=C(NC1CCCC1)c1ccc(N2CCC(NCc3cc4cc(Cl)ccc4[nH]3)CC2)cc1`: the growth inhibition in test [1] is -10%; in test [4], 91% (active). Further, the inhibition in test [2] is 21%; in test [3], -2%. Besides, the outcome in test [5], in test [6], in test [7] and in test [8] was inactive.
In the case of `NC(=O)c1cccc(Nc2nccc(Nc3ccc(Oc4c(Cl)cccc4Cl)c(Cl)c3)n2)c1`, the growth inhibition in test [1] is 17%; in test [4], 93% (active). In addition, the inhibition in test [2] was 2%; in test [3], 5%. For the same compound, the outcome in test [5], in test [6], in test [7] and in test [8] was inactive.
As for `Cc1ccc2c(NN=Cc3ccc(Cl)cc3)cc(C)nc2c1`, the growth inhibition in test [1] is 34%; in test [4] it was 100% (active). The inhibition in test [2] is -1%; in test [3] it was -2%. For the same compound, the result in test [5], in test [6], in test [7] and in test [8] was inactive.
As for `Cc1ccoc1C(=O)Nc1cccc(-c2cccc(-c3nc4ccc(C(F)(F)F)cc4[nH]3)c2)c1`, the growth inhibition was 37% in test [1] and 98% (active) in test [4]. Besides, the figures for the inhibition in test [2] and in test [3] were 39% and -6%, respectively. The outcome in test [5], in test [6], in test [7] and in test [8] was inactive.
Turning to `FC(F)(F)c1cnc(Sc2nnc(-c3ccco3)o2)c(Cl)c1`, the figures for the growth inhibition in test [1] and in test [4] were 97% (active) and 98% (active), respectively. Besides, the inhibition in test [2] was -1%; in test [3], -4%. Moreover, the outcome in test [5], in test [6], in test [7] and in test [8] was inactive.
With `COc1cccc(CN2CCC(N3CCc4cc(NC(=O)c5cc(C)on5)ccc43)C2)c1OC` (stereo not given), the growth inhibition in test [1] was 92% (active); in test [4] it was 93% (active). In addition, the figures for the inhibition in test [2] and in test [3] were 9% and 4%, respectively. Besides, the outcome in test [5], in test [6], in test [7] and in test [8] was inactive.
In the case of `COc1ccc2nc3cc(Cl)ccc3c(NCCCO)c2c1`, the growth inhibition in test [1] and in test [4] was 100% (active) each time. Moreover, the inhibition was 32% in test [2] and -1% in test [3]. In addition, the outcome in test [5], in test [6], in test [7] and in test [8] was inactive.
